Experimental data as given in PubChem BioAssay AID720688 (NMMLSC, 2013).
The source made the active and inactive calls.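 How the source made its calls: active means half-effect concentration at most 10 µM, response change at least 30% across doses, and a curve fit passing quality checks; inactive means the rest.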

Molecular target: Cell division control protein 42 homolog (Homo sapiens) (UniProt P60953)
Experiment: inhibition of fluorescent GTP binding to wildtype Cdc42 – biochemical, protein source comparison, flow cytometry beads, Bodipy-FL-GTP, mechanism study for Ras-family GTPase inhibitor project, late-stage follow-up (AID 720688)
Details: GST-Cdc42 beads; protein source 1, at 100 µM (top of the series)

Sequence of Cell division control protein 42 homolog (Homo sapiens) (P60953 whole entry, looked up): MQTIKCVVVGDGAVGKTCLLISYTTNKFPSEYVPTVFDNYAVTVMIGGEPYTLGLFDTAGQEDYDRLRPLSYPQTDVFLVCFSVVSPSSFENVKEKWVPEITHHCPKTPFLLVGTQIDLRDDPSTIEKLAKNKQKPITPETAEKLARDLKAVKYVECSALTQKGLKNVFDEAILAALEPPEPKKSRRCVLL

SMILES | outcome
CC1(C)Cc2c(sc(NC(=S)NC(=O)c3ccc(N=[N+]=[N-])cc3)c2C(=O)O)CO1 | inactive
CC1(C)Cc2c(sc(NC(=S)NC(=O)c3cccc(N=[N+]=[N-])c3)c2C(=O)O)CO1 | inactive
